# Marburg entry inh: Marburg virus entry inhibition; Marburg virus pseudotyped entry inhibition, cell reporter; Potency, µM (highest dose often 37.8 µM), without a hit: at the highest dose activity change, negative = inhibition, hits mostly inhibitors; hit rate 1.8% among 300,000; calls by dose curve; tested in HEK293 cells; also: potency is read from the fitted curve at half-maximal effect; % is scaled to controls: 0 for no effect and ±100 for the full control effect
# SARS PLpro yeast: inhibitors of SARS-CoV papain-like protease in yeast; AID 485353; hit rate 0.19% among 330,000; S. cerevisiae expressing SARS-CoV PLpro, growth rescue; Potency, µM (series often up to 32.9 µM), without a hit: top-dose activity, positive = growth rescue, actives largely listed as activators; calls by dose curve; also: potency is read from the fitted curve at half-maximal effect; 0% is about no effect; nearly all actives have a fitted effect of over 55% in size
# HCMV inh: blocks human cytomegalovirus replication. hit rate 4.5% among 410,000. HFF cells, HCMV-luciferase reporter, 72 h; active compounds read low. activity change, negative = inhibition, % at 57.5 µM. AID 1259415; in the data active = activity change below about -60%; inconclusive = no clear call, values can overlap the other calls; inactive = above about -39%; also: % is scaled to controls: 0 for no effect and ±100 for the full control effect
#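 HFF cells seeded 16 h at 37C, treated with compounds, infected with luciferase-reporter HCMV at MOI 1 PFU/cell; luciferase read at 72 h post infection, normalized to buffer-only and Salinomycin controls.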
# Lassa entry inh: Lassa virus entry inhibition | Lassa virus pseudotype entry inhibition, cell reporter | Potency, µM (titrated, usually from 37.9 µM), without a hit: top-dose activity change, negative = inhibition, most hits filed as inhibitors | AID 540256 | hit rate 1.2% among 300,000; calls by dose curve; tested in HEK293 cells; also: potency is read from the fitted curve at half-maximal effect; % is scaled to controls: 0 for no effect and ±100 for the full control effect; nearly all actives have a fitted effect of over 50% in size
# FMDV antiviral: antivirals against foot and mouth disease virus. FMDV antiviral cell-based qHTS. Potency, µM (titrated, usually from 57.9 µM), inactives show at the highest dose activity change, negative = inhibition, usual class: inhibitors. hit rate 1.2% among 410,000. AID 1159524; calls by dose curve; tested in HEK293T cells; also: read-out not given here; potency is read from the fitted curve at half-maximal effect; % is scaled to controls: 0 for no effect and ±100 for the full control effect; nearly all actives have a fitted effect of over 45% in size
# HCV inhibitor: blocks hepatitis C virus; Huh7.5.1 HCVcc-Cre infection, luciferase reporter, 44 h; Potency, µM (series often up to 41.8 µM), inactives show at the top dose activity change, negative = inhibition, actives largely listed as inhibitors; hit rate 3.4% among 340,000; active = well fitted inhibition curve with a large enough effect; inconclusive = small, poorly fitted or top-dose-only effect, or another doubt; inactive = no such curve, though single readings can be large or run the other way; also: potency is read from the fitted curve at half-maximal effect; % is scaled to controls: 0 for no effect and ±100 for the full control effect
#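 After 44 h co-culture of compound, cells and HCVcc-Cre (~0.5 moi), substrate is added for 15 min at room temperature and luciferase measured over 15 sec. Cells were seeded at 1,000/well and pre-cultured 4 h.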
# * hit, by the source's call; ? = inconclusive; . = not tested or not shown; [ ] = remark or other dose. Shown are actives, neighbours in structure and some others; about 8% of the full set was active somewhere.
SMILES,Marburg entry inh,SARS PLpro yeast,HCMV inh,Lassa entry inh,FMDV antiviral,HCV inhibitor
CCN(Cc1ccncc1)Cc1ccc2c(c1)CN(C(=O)c1ccc(OC)cc1)CCO2,.,.,.,.,-13.0%,.
O=C1CCN(Cc2ccco2)C(=S)N1,0.2%[46.1 µM],.,-32.4,0.6%[46.1 µM],9.1%,12.3%
CCOC(=O)c1ccc(N2C(=O)c3n[nH]c(C)c3C2c2ccccc2)cc1 (stereo unspecified),?,-0.4%,-13.4,-19.6%,-6.6%,6.4%
CCOc1cc(/C=N/NC(=O)c2cc(-c3cccc(OC)c3)nc3ccccc23)ccc1O,?,.,-33.8,?,?,-20.8%
Cc1ccc(N2C(=O)[C@@H]3[C@H](C2=O)C2CCCN2[C@@H]3C(=O)c2ccccc2)cc1 (stereo partly specified),-50.7%,-1.0%,?,0.9%,0.0%,?
Cc1ccc(/C=N/NC(=O)c2cc(-c3ccccc3)nc3ccccc23)o1,-26.0%[46.1 µM],.,-32.5,-21.3%[46.1 µM],-7.7%,-17.3%
CN=C(NC1CCCCC1)c1ccc(Cl)cc1,?,10.5%,-60.0*,-4.0%,-19.8%,23.9%
CCN(CC)c1ccc(C(=O)Nc2ccc3nc(N(CC)CC)cc(C)c3c2)cc1,11.2µM*,.,-67.2*,?,-26.7%,.
CC(C)C(C)(C#N)NC(=O)CSc1nc2scc(-c3ccco3)c2c(=O)n1-c1ccccc1 (stereo unspecified),-11.6%,-2.1%,-17.0,-20.0%,-7.3%,?
CCCCN(CC)S(=O)(=O)c1ccc(C(=O)N=c2sc3cc(NC(C)=O)ccc3n2C)cc1,14.2%,13.9%,-72.4*,-29.3%,-17.0%,?
CC(CCc1ccccc1)NC(=O)CSc1n[nH]c(-c2ccc(F)cc2)n1 (stereo unspecified),.,.,-64.8*,-28.5%[46.1 µM],?,.
Oc1ccc(/C=N/n2c3ccccc3c3ccccc32)cc1,-4.3%,-33.2%,2.2,-11.4%,-21.8%,10µM*
COc1cn(CC(=O)Nc2ccc(F)cc2)c(CN2CCCCC2)cc1=O,.,.,19.1,-13.8%[46.1 µM],-9.7%,.
COc1ccc(-c2coc3c(C(=O)NCC4CCOCC4)cccc23)c(C)c1,.,.,-60.8*,.,?,.
COc1cc(OC)c(NC(=O)Cn2cnc3nc4c(cc3c2=O)CCCC4)cc1Cl,.,.,-5.0,3.1%[46.1 µM],-5.6%,.
CCCCN1/C(=C/c2ccc3ccccc3[n+]2CC)Sc2ccccc21,5.62µM*,-5.2%,.,2.24µM*,20µM*,8.91µM*
Cc1ccc(NC(=S)NCCc2ccc(F)cc2)c(C)c1,?,?,?,13.3%,11.7%,2.1%
CCCC(O)(CCC)C(=O)NN(C(=O)CCl)c1ccccc1,?,-15.6%,-81.2*,?,?,?
CCNc1nc(Oc2ccccc2)nc(O[C@@H](C)C(=O)OCC)n1,0.0%,.,.,.,.,.
CCOC(=O)[C@@H]1[C@H]2COc3ccccc3[C@H]2N2C(=O)N(c3cccc(Cl)c3)C(=O)[C@]12C,.,-18.9%,-23.3,.,-11.3%,-1.4%
Cc1ccc(CSc2ncc(Cl)c(C(=O)NCCc3ccc(S(N)(=O)=O)cc3)n2)cc1,-13.5%[46.1 µM],.,-24.4,-9.6%[46.1 µM],?,.
C=CCn1cnc2c(c1=O)c1nc3ccccc3nc1n2-c1ccc(C)cc1,.,10.1%,-21.8,.,.,23.6%
O=C(Nc1ccccc1)Nc1n[nH]c2nnc(-c3ccccc3)c(-c3ccccc3)c12,.,-6.6%,7.6,.,?,14.1µM*
CCN1CCc2c(sc(NC(=O)c3ccc(S(=O)(=O)N(CC)c4ccccc4)cc3)c2C(N)=O)C1,?,-0.7%,-31.7,?,25.1µM*,?
CCOC(=O)c1cc(C(=O)OCC)c(=O)[nH]c1SCc1ccccc1,.,-3.3%,-16.2,.,-8.7%,0.7%
SMILES,Marburg entry inh,SARS PLpro yeast,HCMV inh,Lassa entry inh,FMDV antiviral,HCV inhibitor
COc1ccc(/C=N/NC(=O)c2cc(-c3ccccc3)nc3ccccc23)cc1O,12.6µM*,-1.0%,-14.9,-23.2%[46.1 µM],-13.4%,-12.5%
COC(CNC(=O)c1cccnc1)OC,.,-0.6%,-61.7*,.,-6.4%,8.6%
CCOc1ccc2c(c1)C(C)=CC(C)(C)N2S(=O)(=O)c1ccc(C)cc1,2.82µM*,-4.1%,-79.1*,?,-10.2%,-18.7%
OC(CNCCc1ccccc1)COc1ccc(OCC(O)CNCCc2ccccc2)cc1 (stereo unspecified),3.16µM*,1.0%,-76.9*,?,-25.1%,?
CCOc1ccc(NCc2cccn2-c2nnc(N3CCC(C(=O)NCCCN4CC(C)CC(C)C4)CC3)s2)cc1 (stereo unspecified),?,-14.5%,-85.3*,-29.8%,0.0%,?
COc1cccc(CNC(=O)c2c(OC)cc(=O)n3c2CCN(C(=O)c2cc(F)cc(F)c2)CC3)c1,.,.,.,.,6.1%,.
Cc1cccc(C(=O)Nc2ccc(N3CCN(C(=O)c4ccco4)CC3)cc2)c1,?,-0.1%,-24.6,0.4%[46.1 µM],7.0%,-27.0%
CC(/C=C/c1cccc([N+](=O)[O-])c1)=N/NC(=O)c1cccnc1,-25.8%,-40.8%,-61.7*,-11.1%,-7.2%,13.3%
CC(C)CN1C(=O)c2ccc(C(=O)Nc3ccncc3)cc2C1=O,2.9%,-1.2%,-31.3,10.3%,12.6µM*,5.8%
Cc1ccc(CN2CCCCC2C(=O)Nc2ccc(Oc3cccnc3)cc2)o1 (stereo unspecified),?,-5.4%,-32.7,-22.2%,5.0%,?
Cc1nc(SCC(=O)N2CC(=O)Nc3ccccc32)nc(C)c1C,-17.6%[46.1 µM],3.1%,-0.5,-14.4%[46.1 µM],-7.1%,9.0%
Cc1ccc(-n2cc(-c3ccccc3)c3c(N4CCOCC4)ncnc32)cc1,?,-6.4%,34.2,-28.9%,?,?
Cc1ccc(-c2noc(CCC(=O)N(C)c3ccccc3F)n2)cc1,19.3%[46.1 µM],.,-27.8,?,-12.6%,.
COc1ccc(OC)c(NC(=O)NCc2ccc(F)cc2)c1,?,-9.7%,-20.5,0.4%,6.6%,?
COC(=O)c1ccccc1NC(=S)NC(=O)c1ccc2c(c1)OCO2,4.0%,-1.3%,76.0,19.1%,6.3%,-18.0%
COC(=O)c1c(-c2ccccc2)noc1-c1ccccc1,10.3%[46.1 µM],.,15.4,-3.4%,37.1%,?
O=C(COc1ccc2c3c(c(=O)oc2c1)CCCC3)N1CCN(c2ccc(F)cc2)CC1,.,-2.8%,0.0,.,-26.2%,10µM*
COc1ccc([C@]23Cc4ccccc4C(O2)C2=C(CC4(CCCCC4)OC2=O)O3)cc1,.,0.9%[6.58 µM],.,.,.,.
CN1C(=O)c2ccccc2Sc2ccc(NC(=O)N3CCN(c4ccc(F)cc4)CC3)cc21,?,.,-97.5*,-19.4%[46.1 µM],-6.6%,.
Cc1ccc(Nc2cc(C)nn2-c2nc(C)cc(=O)[nH]2)cc1,2.82µM*,-28.0%,.,1.58µM*,3.55µM*,?

# High-throughput results as filed in PubChem BioAssay.
